Source: PubChem (National Center for Advancing Translational Sciences (NCATS))
HT1080-NT tox: kills 2HG-producing HT-1080-NT fibrosarcoma cells; HT-1080-NT fibrosarcoma viability, CellTiter-Glo ATP luminescence, 48 h; Potency, µM (series often up to 46.1 µM), without a hit: at the highest dose activity, negative = less viability, most hits filed as cytotoxic; hit rate 1.6% among 360,000; AID 686970;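 further: NT is the 2HG producing partner of a matched IDH1 knockdown line; potency means the concentration at half of the fitted maximal effect; 0% = DMSO-treated cells and -100% = media-only wells without cells; nearly all actives have a fitted effect of over 55% in size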
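Viability by CellTiter-Glo luminescence after 48 h compound exposure at 37C of HT-1080-NT cells (750/well, RPMI, 5% FBS). % activity scaled between DMSO wells and medium-only wells, then curve-fitted and categorized by curve class.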
TDP1 cell CPT: DT40-hTDP1 cell growth loss with CPT | chicken DT40 Tdp1-/-;hTDP1 cells + 20 nM CPT, ATP luminescence, 48 h | Potency, µM (doses to about 46.2 µM), for inactives: at the top dose activity change, negative = growth inhibition, actives largely listed as inhibitors | hit rate 12% among 420,000; further: potency means the concentration at half of the fitted maximal effect; nearly all actives have a fitted effect of over 55% in size
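Cell growth measured by CellTiter-Glo luminescence after a minimum 48 h, 37 C compound exposure with 20 nM CPT in Tdp1-knockout DT40 cells stably expressing hTDP1, seeded 400/well; qHTS titration format.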
HT1080 IDH1KD tx: HT-1080 IDH1 knockdown cell toxicity (counter line). Potency, µM (titrated, usually from 46.1 µM), without a hit: top-dose activity, negative = toxicity, usual class: cytotoxic. HT-1080 IDH1 knockdown viability, ATP luminescence, 48 h. hit rate 2% among 360,000. AID 686971;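 further: potency means the concentration at half of the fitted maximal effect; 0% = DMSO wells and -100% = cell-free medium wells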
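Assay cells: HT-1080 with IDH1 knockdown, 750 per well, RPMI/5% FBS. Exposure: 48 h at 37 °C following 2 h pre-incubation. Read: CellTiter-Glo luminescence; fitted concentration-response, curve class assigned.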
TDP1 cell noCPT: qHTS for Inhibitors of human tyrosyl-DNA phosphodiesterase 1 (TDP1): qHTS in cells in absence of CPT. DT40 Tdp1-/- hTDP1 cells, no CPT, ATP luminescence, 48 h. Potency, µM (doses to about 46.2 µM), for the others: at the highest dose activity change, negative = growth inhibition, actives largely listed as inhibitors. hit rate 15% among 420,000; further: potency means the concentration at half of the fitted maximal effect; nearly all actives have a fitted effect of over 55% in size
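Seeded 400 DT40-hTDP1 cells/well (vehicle DMSO, no 20 nM CPT); pinned compounds; ≥48 hr at 37 °C; CellTiter-Glo luminescence as viability measure.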
uPA surface inh: inhibitors of cell surface uPA generation. cell surface uPA generation assay, qHTS. Potency, µM (series often up to 38.3 µM), without a hit: at the highest dose activity change, negative = inhibition, usual class: inhibitors. hit rate 0.31% among 330,000. AID 540303; active means well fitted inhibition curve with a large enough effect; inconclusive means small, poorly fitted or top-dose-only effect; inactive means no such curve, though single readings can be large or run the other way; tested in mouse RAW 264.7 cells; further: potency means the concentration at half of the fitted maximal effect; nearly all actives have a fitted effect of over 55% in size
IL-1B inflam inh: blocks inflammasome-driven IL-1 beta release; activity change, % at 57.5 µM; THP-1 LPS/ATP IL-1B secretion, AlphaLISA, 16 h; hits give low values; hit rate 4.7% among 360,000; in the data active means activity change below about -50%; inconclusive means mostly about -30% to -49%
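THP-1 cells pretreated 1 hr with compounds (up to 57.5 uM final), then stimulated with LPS (250 ng/mL final) plus ATP (1.25 mM final); secreted IL-1B measured by AlphaLISA after 16 hr, decreased signal indicating inhibition.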
* hit, by the source's call; ? = inconclusive; / = no result shown; [ ] = another dose, or the depositor's remark. An excerpt weighted towards active compounds, which were near 19% of everything screened. Unless noted, the call rests on the fitted dose curve; in most records, active means well fitted curve in the direction sought with a large enough effect; inconclusive means small, poorly fitted or top-dose-only effect, or another doubt; inactive means no such curve, though single readings can be large; an effect the other way counts as inactive or inconclusive. Unless noted, on the % scale 0 is the no-effect control and ±100 the full control effect.

SMILES	HT1080-NT tox	TDP1 cell CPT	HT1080 IDH1KD tx	TDP1 cell noCPT	uPA surface inh	IL-1B inflam inh
CC(=O)N/N=C/c1ccc([N+](=O)[O-])o1	/	?	/	21.1µM*	/	/
CN(C)c1ccc(C(C[N+](=O)[O-])c2c(N)n(C)c(=O)n(C)c2=O)c(F)c1C#N (configuration not stated)	?	2.31µM*	?	2.06µM*	?	-63.3*
Cc1cc2c3c(c1C)C1(C(=O)N3C(C)(C)CC2C)C(C#N)=C(N)Oc2cc(O)ccc21 (configuration not stated)	?	?	?	?	-2.9%	-61.9*
COc1ccc(CCCN2CCC(CN3CCNC(=O)C3=O)CC2)cc1OC	9.5%	?	7.6%	-10.3%	15.3%	-0.8
Cc1c(C(=O)N2CCOc3ccc(Cl)cc3C2)sc2ncnc(NCCc3ccccn3)c12	/	-10.7%[9.04 µM]	/	?	/	/
O=C(C1CCN(S(=O)(=O)c2ccc(Br)s2)CC1)N1CCCCC1	-10.9%	?	-9.4%	20.6µM*	-3.5%	-6.1
Cc1ccc(S(=O)(=O)NCCN=Cc2ccc(N(C)C)cc2)cc1	0.6%	3.9%	3.5%	-11.4%	14.3%	8.0
O=C(c1ccc2c(c1)OCO2)N(Cc1cc2cc3c(cc2nc1N1CCOCC1)CCC3)CC1CCCO1 (configuration not stated)	/	25.3%	/	-1.6%	/	/
COc1cccc(Oc2cnc(N)nc2-c2ccc(OC)cc2O)c1	?	2.91µM*	-74.7%	2.31µM*	-14.2%	23.0
CCOc1ccccc1NC(=O)Cn1c(=O)ccc2cc(S(=O)(=O)N3CCC(C)CC3)ccc21	/	?	/	25.9µM*	/	/
CC(OC(=O)c1cc2sccc2n1C)C(=O)NCCc1ccccc1 (configuration not stated)	?	14.6µM*	?	17.8µM*	5.2%	5.6
O=C(CCC(=O)N1CCN(c2cccc(Cl)c2)CC1)c1cccs1	?	?	?	18.4µM*	1.0%	-6.9
c1ccc(Nc2scc(-c3ccccc3)[n+]2Cc2ccco2)cc1	?	16.4µM*	-0.6%	23.1µM*	-20.6%	9.8
Fc1ccc(CNC(=S)NC2CCCCC2)cc1	0.9%	?	-12.5%	?	10.7%	8.2
O=C(NC1CCN(Cc2ccccc2)CC1)c1ccccc1	12.4%	-3.8%	-1.0%	-2.8%	9.0%	-2.9
O=C(Nc1scc(-c2ccccc2)c1C(=O)O)c1ccccc1F	-20.0%	-18.2%	-9.6%	-4.6%	-2.3%	-14.4
COc1ccc(C(=O)NCCOc2cccc(Oc3ccccc3)c2)cc1OC	-6.4%	?	-7.2%	11.6µM*	7.8%	0.0
CC(C)Cn1nc(NC(=O)c2ccco2)c2cc3ccccc3nc21	-5.5%	14.6µM*	14.6%	13µM*	-2.5%	39.7
CC(=O)N1CCCc2ccc(NS(=O)(=O)c3ccc(C)cc3)cc21	-21.4%	?	-17.2%	25.9µM*	-8.1%	20.8
N#CC1=C(N)C(C#N)(C#N)[C@H](c2cccnc2)[C@H]2CN(C(=O)OCc3ccccc3)CC=C12	-11.0%	?	?	14.6µM*	?	26.4
COc1cccc(OCc2nnc(SCC(=O)NCc3ccco3)n2C)c1	18.3%	-2.4%	15.8%	-0.8%	4.4%	-2.6
O=C(CSc1nc2c([nH]c3ccccc32)c(=O)n1-c1ccc(Cl)cc1)N1CCc2ccccc21	/	-3.1%	/	14.3%	/	/
Clc1ccc(-c2nnc3n2-c2ccccc2SC3)cc1	-3.9%	-0.5%	-6.7%	?	-0.5%	8.6
Cn1c(SCC(=O)NC2CC2)nnc1-c1ccco1	9.7%	-5.3%	8.2%	0.2%	0.3%	15.9
Cc1ccccc1NC(=O)Cc1nc(COC(=O)c2cccc([N+](=O)[O-])c2)cs1	4.6%	-15.1%	4.9%	-6.6%	10.0%	0.0
SMILES	HT1080-NT tox	TDP1 cell CPT	HT1080 IDH1KD tx	TDP1 cell noCPT	uPA surface inh	IL-1B inflam inh
Cc1nn(-c2ccc3nnc(C)n3n2)c(C)c1CCC(=O)Nc1ccc(OC(F)(F)F)cc1	/	11.6µM*	/	23.1µM*	/	/
CC1(C(=O)NCc2ccccc2)CN(S(C)(=O)=O)CC(=O)N1CCCn1ccnc1 (configuration not stated)	-7.0%	34.2%	-14.0%	12.1%	/	0.6
O=C(O)CCC(=O)OCc1c(-c2ccccc2)ncc2ccccc12	0.0%	-0.4%	0.0%	-6.6%	-6.5%	25.1
O=[N+]([O-])c1ccc(Nc2ccc(F)cc2)nc1	7.2%	?	2.2%	?	1.8%	-10.9
Cc1onc(-c2ccccc2Cl)c1C(=O)Oc1cc(N)n(S(=O)(=O)c2ccc(F)cc2)n1	?	?	?	?	-7.2%	-7.1
CN(C)S(=O)(=O)c1cccc(NC(=S)NC23CC4CC(CC(C4)C2)C3)c1	?	?	-18.3%	?	-6.9%	-5.0
CC(C)C[C@H](NC(=O)c1nc[nH]c1C(=O)NC(c1ccccc1)c1ccccc1)C(=O)OC(C)(C)C	25.9µM*	4.11µM*	20.6µM*	18.4µM*	?	-68.8*
CCN(CC)CC(=O)Nc1ccc(-c2ccc(NC(=O)CN(CC)CC)c(OC)c2)cc1OC	?	13µM*	?	9.2µM*	0.0%	-16.2
CCOC(=O)[C@H]1[C@H]2COc3cc(OC)ccc3[C@@H]2N2C(=O)N(c3ccc(Cl)cc3)C(=O)[C@@]12C	-9.2%	18.4µM*	-5.9%	?	-12.4%	-0.8
